# From PubChem BioAssay
# Calls of active or inactive are those of the source.
# Legend:
# [1] = tested on: PRMT1 (protein arginine N-methyltransferase 1); test: small molecules binding arginine methyltransferase PRMT1 – biochemical, small-molecule microarray, 635 nm fluorescence, primary screen (AID 1088); conditions: higher = more signal;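 further: binding of Prmt1 protein to compounds spotted on small-molecule microarray slides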
# [2] = growth effects on S. cerevisiae YJM789 – YJM789 clinical isolate, OD600, 24 h, basal, primary screen (AID 1089); conditions: higher = more signal, called active from +8 up or from −8 down;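 further: growth of clinical yeast isolate S. cerevisiae YJM 789 seeded 1000 cells per well; test concentration not given here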
# [3] = S. pombe growth modifiers, basal conditions – strain 972, OD600, 24 h, no modulator, primary screen (AID 1090);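 further: basal condition with compound alone and no growth modifier present; test concentration not given here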; conditions: S. pombe 972 growth, higher = more signal, called active from +8 up or from −8 down
# [4] = budding yeast growth modifiers under rapamycin – strain BY4716, OD600, 96 h, primary screen (AID 1091); further: test concentration not given here; conditions: S. cerevisiae BY4716 + rapamycin, higher = more signal, called active from +8 up or from −8 down
# [5] = molecular target: Torsin-1A-interacting protein 2 (Homo sapiens) (UniProt Q8NFQ8); test: small molecules binding lysate-expressed LULL1 – cell lysate, human LULL1 lysate, 635/667 nm fluorescence, primary screen (AID 1092); conditions: small-molecule microarray, hLULL1 lysate binding, 635 nm fluorescence; higher = more signal;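 further: probe is lysate of COS7 cells overexpressing human LULL1; score merges per-feature 667 nm fluorescence with signal-to-noise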
# Torsin-1A-interacting protein 2 (Homo sapiens), sequence (Q8NFQ8 whole entry, looked up): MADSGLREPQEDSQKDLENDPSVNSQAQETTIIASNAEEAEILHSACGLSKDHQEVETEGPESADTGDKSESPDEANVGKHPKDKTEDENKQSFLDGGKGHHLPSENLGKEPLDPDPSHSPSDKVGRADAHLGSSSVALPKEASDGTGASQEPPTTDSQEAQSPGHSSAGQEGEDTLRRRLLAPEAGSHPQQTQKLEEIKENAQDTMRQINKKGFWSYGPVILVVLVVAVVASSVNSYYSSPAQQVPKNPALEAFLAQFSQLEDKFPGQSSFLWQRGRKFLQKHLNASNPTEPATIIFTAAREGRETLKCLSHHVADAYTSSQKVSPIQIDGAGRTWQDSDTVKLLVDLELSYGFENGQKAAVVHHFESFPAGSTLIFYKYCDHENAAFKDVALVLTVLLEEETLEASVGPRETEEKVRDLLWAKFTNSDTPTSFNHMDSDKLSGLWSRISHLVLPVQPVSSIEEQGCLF
# [6] = optical density change of DRC41 E. coli – strain DRC41, OD650, 24 h, E. coli filamentation project, primary screen (AID 1093);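 further: MC1000 strain lacking acrAB efflux and sulA so SOS filamentation is blocked; test concentration not given here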; conditions: E. coli DRC41 growth, higher = more signal, called active from +8 up or from −8 down
# [7] = probe aLefty2 binding to arrayed compounds – biochemical, biotinylated probe, 635/667 nm fluorescence, primary screen (AID 1094); conditions: small-molecule microarray, higher = more signal;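 further: score merges spot fluorescence near 667 nm with spot signal-to-noise ratio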
# [8] = tested on: Noggin (protein binding on small-molecule microarray); test: small molecules binding Noggin protein – biochemical, 635/667 nm fluorescence, primary screen (AID 1095); conditions: 635 nm fluorescence, higher = more signal;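 further: score merges 667 nm feature fluorescence with signal to noise over triplicate slides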
# [9] = molecular target: Neurogenic locus notch homolog protein 3 (Homo sapiens) (UniProt Q9UM47); test: small molecules binding NOTCH3 protein – biochemical, 635/667 nm fluorescence, primary screen (AID 1096); conditions: small-molecule microarray, 635 nm fluorescence, higher = more signal
# Neurogenic locus notch homolog protein 3 (Homo sapiens), sequence (Q9UM47 whole entry, looked up): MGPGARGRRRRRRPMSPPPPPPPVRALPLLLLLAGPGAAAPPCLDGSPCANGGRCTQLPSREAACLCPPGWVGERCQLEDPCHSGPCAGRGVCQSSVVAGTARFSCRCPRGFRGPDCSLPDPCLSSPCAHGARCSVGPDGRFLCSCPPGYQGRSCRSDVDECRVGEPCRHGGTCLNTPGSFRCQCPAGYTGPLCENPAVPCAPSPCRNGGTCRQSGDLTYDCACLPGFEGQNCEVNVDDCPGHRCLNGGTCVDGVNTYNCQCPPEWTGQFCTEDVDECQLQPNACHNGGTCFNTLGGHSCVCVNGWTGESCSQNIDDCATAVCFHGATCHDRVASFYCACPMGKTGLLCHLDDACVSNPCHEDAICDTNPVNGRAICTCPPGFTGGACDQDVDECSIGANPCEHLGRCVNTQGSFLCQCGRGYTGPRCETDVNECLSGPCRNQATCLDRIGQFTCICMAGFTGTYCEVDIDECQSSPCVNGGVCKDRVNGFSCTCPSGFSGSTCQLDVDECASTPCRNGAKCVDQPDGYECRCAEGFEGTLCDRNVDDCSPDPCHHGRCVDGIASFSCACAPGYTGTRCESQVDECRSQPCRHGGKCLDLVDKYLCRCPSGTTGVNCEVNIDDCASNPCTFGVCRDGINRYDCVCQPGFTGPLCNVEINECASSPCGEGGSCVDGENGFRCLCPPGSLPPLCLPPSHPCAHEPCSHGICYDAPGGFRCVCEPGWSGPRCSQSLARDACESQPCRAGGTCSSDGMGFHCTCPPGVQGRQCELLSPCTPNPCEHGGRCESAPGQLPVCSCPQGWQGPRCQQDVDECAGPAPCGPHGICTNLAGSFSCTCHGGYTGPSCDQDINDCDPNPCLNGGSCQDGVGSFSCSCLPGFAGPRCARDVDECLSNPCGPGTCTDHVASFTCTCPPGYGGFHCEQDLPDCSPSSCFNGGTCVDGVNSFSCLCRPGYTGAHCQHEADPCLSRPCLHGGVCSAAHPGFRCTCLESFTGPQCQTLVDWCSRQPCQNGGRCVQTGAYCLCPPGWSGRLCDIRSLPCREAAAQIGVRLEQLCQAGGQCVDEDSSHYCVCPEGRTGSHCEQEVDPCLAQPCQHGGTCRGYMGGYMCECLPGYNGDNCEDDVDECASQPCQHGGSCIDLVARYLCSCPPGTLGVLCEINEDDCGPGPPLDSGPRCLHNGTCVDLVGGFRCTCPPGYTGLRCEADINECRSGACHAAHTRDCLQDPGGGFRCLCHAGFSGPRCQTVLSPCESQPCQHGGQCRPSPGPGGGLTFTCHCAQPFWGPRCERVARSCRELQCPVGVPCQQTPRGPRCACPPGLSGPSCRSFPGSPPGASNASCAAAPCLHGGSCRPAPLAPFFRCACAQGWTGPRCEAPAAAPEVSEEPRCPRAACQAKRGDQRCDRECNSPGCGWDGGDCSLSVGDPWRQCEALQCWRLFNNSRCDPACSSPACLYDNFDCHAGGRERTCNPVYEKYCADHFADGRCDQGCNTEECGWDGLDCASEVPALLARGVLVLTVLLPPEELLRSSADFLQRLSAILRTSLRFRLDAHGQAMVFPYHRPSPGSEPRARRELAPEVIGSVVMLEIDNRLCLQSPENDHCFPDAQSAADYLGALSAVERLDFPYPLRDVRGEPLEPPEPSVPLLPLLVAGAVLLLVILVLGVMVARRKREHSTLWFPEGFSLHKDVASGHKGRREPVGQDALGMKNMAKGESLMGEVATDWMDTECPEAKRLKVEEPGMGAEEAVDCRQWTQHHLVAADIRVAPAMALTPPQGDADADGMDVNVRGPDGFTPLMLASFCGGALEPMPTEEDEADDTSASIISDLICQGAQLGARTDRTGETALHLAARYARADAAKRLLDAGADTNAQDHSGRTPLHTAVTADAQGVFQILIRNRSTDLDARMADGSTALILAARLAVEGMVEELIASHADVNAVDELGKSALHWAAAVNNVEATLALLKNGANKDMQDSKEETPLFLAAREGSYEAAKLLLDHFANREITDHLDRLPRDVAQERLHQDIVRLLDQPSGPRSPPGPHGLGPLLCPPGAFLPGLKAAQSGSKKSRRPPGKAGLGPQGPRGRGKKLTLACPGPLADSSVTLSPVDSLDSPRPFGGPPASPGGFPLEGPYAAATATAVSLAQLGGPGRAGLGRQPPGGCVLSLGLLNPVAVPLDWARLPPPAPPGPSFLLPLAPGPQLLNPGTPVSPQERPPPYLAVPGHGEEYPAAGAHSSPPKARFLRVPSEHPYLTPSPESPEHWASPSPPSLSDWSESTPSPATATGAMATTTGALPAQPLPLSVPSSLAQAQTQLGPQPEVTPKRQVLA
# [10] = probe aEGFR binding to arrayed compounds – biochemical, biotinylated probe, 635/667 nm fluorescence, primary screen (AID 1097); conditions: small-molecule microarray, higher = more signal;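 further: probe is a biotinylated anti-EGFR antibody binding compounds printed on slides; score combines fluorescence near 667 nm and signal to noise of each spot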
# [11] = tested on: Plasmodium falciparum Sir2 (PF13_0152, Sir2A); test: Plasmodium falciparum Sir2A binding compounds – biochemical, small-molecule microarray, 635 nm fluorescence, primary screen (AID 1098); conditions: fluorescence 635 nm, higher = more signal;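 further: score merges spot fluorescence intensity with its signal-to-noise ratio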
# [12] = probe aDKK1 binding to arrayed compounds – biochemical, biotinylated probe, 635/667 nm fluorescence, primary screen (AID 1099); conditions: small-molecule microarray, higher = more signal;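 further: score merges 667nm spot fluorescence with signal to noise across triplicate slides; reference of the scale not given here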
# [13] = probe aCHRDL2 binding to arrayed compounds – biochemical, biotinylated probe, 635/667 nm fluorescence, primary screen (AID 1100); conditions: small-molecule microarray, higher = more signal
# [14] = change in splice reporter luminescence, either direction, cell-based, HEK293, spliceosome inhibition project, primary screen (AID 1101); conditions: HEK293 splicing luciferase reporter, 24 h, higher = more signal, called active from +8 up or from −8 down;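 further: HEK293 cells carrying a splicing-competent luciferase reporter gene; test concentration not given here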
# [15] = molecular target: Fibroblast growth factor 10 (Homo sapiens) (UniProt O15520); test: compounds binding fibroblast growth factor 10 – biochemical, small-molecule microarray, 635 nm fluorescence, primary screen (AID 1102); conditions: FGF10 binding, fluorescence 635 nm, higher = more signal
# Fibroblast growth factor 10 (Homo sapiens), sequence (O15520 whole entry, looked up): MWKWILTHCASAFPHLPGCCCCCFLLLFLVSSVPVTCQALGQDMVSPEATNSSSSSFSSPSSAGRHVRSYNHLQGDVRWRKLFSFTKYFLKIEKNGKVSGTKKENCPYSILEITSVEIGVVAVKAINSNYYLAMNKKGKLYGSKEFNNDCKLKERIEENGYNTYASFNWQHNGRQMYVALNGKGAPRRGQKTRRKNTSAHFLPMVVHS
# [16] = tested on: glycogen synthase kinase-3 (GSK3A per assay name; protocol says GSK3B); test: compounds binding glycogen synthase kinase-3 – biochemical, small-molecule microarray, 635 nm fluorescence, GSK3A, primary screen (AID 1103); conditions: fluorescence 635 nm, higher = more signal; further: the record names both GSK3A and GSK3B
# [17] = molecular target: Epidermal growth factor receptor (Homo sapiens) (UniProt P00533); test: compounds binding epidermal growth factor receptor – biochemical, small-molecule microarray, 635 nm fluorescence, primary screen (AID 1104); conditions: EGFR binding, higher = more signal;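 further: score merges 667 nm emission intensity with spot signal to noise over triplicate slides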
# Epidermal growth factor receptor (Homo sapiens), sequence (P00533 whole entry, looked up): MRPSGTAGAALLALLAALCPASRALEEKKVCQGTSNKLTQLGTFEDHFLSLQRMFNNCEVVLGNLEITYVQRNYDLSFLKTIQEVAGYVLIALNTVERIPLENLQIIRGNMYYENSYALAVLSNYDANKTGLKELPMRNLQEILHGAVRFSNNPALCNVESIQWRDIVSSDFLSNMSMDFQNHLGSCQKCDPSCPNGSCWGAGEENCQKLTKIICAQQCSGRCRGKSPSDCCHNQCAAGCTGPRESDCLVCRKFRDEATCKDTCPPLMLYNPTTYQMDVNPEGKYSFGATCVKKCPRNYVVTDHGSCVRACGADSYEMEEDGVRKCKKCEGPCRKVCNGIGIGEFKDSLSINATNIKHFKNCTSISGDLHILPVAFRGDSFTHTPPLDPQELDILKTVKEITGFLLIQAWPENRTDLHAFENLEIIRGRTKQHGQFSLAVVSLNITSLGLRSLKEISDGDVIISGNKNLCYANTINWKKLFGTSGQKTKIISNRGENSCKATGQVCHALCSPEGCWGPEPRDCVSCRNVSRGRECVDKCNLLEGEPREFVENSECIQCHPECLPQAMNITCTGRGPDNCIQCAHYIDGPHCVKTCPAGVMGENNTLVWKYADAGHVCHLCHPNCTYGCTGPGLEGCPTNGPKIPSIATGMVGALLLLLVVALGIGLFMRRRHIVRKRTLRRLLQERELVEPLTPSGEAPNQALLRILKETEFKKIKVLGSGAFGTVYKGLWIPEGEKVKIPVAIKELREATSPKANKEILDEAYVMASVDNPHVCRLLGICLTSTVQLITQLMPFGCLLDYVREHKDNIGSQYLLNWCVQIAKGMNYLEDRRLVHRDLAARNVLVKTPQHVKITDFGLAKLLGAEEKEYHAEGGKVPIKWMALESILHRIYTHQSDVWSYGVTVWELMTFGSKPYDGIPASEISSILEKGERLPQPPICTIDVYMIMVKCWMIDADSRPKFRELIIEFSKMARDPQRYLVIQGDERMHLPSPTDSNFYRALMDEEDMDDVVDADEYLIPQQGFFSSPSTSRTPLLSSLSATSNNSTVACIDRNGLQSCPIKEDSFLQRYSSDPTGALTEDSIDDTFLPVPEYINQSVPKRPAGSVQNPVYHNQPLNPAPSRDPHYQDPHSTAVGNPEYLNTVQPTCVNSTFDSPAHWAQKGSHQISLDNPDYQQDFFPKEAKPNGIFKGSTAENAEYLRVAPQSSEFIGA
# [18] = molecular target: Follistatin-related protein 3 (Homo sapiens) (UniProt O95633); test: compounds binding follistatin-related protein 3 – biochemical, small-molecule microarray, 635 nm fluorescence, primary screen (AID 1105); conditions: FSTL3 binding, higher = more signal;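 further: score merges emission near 667 nm and signal to noise per printed spot across three slides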
# Follistatin-related protein 3 (Homo sapiens), sequence (O95633 whole entry, looked up): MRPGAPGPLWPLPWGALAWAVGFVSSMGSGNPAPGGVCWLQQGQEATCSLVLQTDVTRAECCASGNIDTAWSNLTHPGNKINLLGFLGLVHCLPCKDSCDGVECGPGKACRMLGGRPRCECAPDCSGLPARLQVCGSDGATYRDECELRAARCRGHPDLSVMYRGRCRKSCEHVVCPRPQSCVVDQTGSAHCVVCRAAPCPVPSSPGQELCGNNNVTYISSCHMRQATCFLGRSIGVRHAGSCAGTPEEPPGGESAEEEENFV
# [19] = molecular target: Dickkopf-related protein 1 (Homo sapiens) (UniProt O94907); test: small molecules binding DKK1 protein – biochemical, small-molecule microarray, 635 nm fluorescence scan, primary screen (AID 1106); conditions: higher = more signal;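 further: score merges emission near 667 nm with signal to noise over three replicate slides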
# Dickkopf-related protein 1 (Homo sapiens), sequence (O94907 whole entry, looked up): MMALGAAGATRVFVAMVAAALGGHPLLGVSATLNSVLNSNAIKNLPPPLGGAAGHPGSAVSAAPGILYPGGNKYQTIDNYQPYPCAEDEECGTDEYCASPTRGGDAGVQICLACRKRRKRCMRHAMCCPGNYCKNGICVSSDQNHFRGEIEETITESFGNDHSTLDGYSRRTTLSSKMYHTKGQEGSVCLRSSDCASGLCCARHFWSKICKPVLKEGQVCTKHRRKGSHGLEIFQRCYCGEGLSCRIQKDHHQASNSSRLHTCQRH
# [20] = tested on: Inhibin beta A chain (activin A); test: small molecules binding activin A – biochemical, small-molecule microarray, 635 nm fluorescence scan, primary screen (AID 1107); conditions: INHBA, higher = more signal;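 further: mouse activin A protein probed at 4.33 µg/mL on printed slides; score merges bound-protein fluorescence near 667 nm with spot signal-to-noise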
SMILES,composite z-score [1],z-score [2],z-score [3],z-score [4],composite z-score [5],z-score [6],composite z-score [7],composite z-score [8],composite z-score [9],composite z-score [10],composite z-score [11],composite z-score [12],composite z-score [13],z-score [14],composite z-score [15],composite z-score [16],composite z-score [17],composite z-score [18],composite z-score [19],composite z-score [20]
CN(C)CCCCCCNC(=O)[C@@H]1C[C@@H]2C(=O)N[C@@H](CCCCN)C(=O)N2[C@@H]1c1ccc(O)cc1,1.54,-0.38 (inactive),-3.54 (inactive),-0.958 (inactive),4.67,1.98 (inactive),1.87,2.25,1.02,1.31,2.07,3,1.81,-2.28 (inactive),1.58,1.46,1.68,1.64,2.29,1.56
O=C1N(CCS(=O)(=O)c2ccccc2)Cc2ccccc2[C@@H]2OC(c3ccc(OCCCO)cc3)=N[C@]12CCS(=O)(=O)c1ccccc1,1.53,2.61 (inactive),1.97 (inactive),6.29 (inactive),3.23,0.833 (inactive),0.338,1.06,1.02,0.266,1.14,0.846,0.788,-0.42 (inactive),1.46,1.32,0.89,1.48,1.46,1.22
COc1cc2c(cc1O)C(c1ccc(CN3CCCC3)cc1)N(C)CC2 (stereo not given),-1.16,0.526 (inactive),-0.262 (inactive),0.539 (inactive),0.54,0.774 (inactive),-0.316,-0.814,-0.579,-0.191,0.232,-0.0829,-0.275,-0.00442 (inactive),0.167,-1.27,-0.419,-0.567,-0.622,-0.172
COCCOC(=O)N1C(=O)[C@@]2(c3cc(C#CC4=CCCCC4)ccc31)[C@H](c1ccc(O)cc1)N1[C@H](c3ccccc3)[C@H](c3ccccc3)OC(=O)[C@H]1[C@@H]2C(=O)NC[C@H](O)c1ccccc1,1.56,1.44 (inactive),0.236 (inactive),3.15 (inactive),2.51,0.12 (inactive),-0.003,0.782,1.07,0.0397,0.535,0.0353,0.129,-0.586 (inactive),1.12,0.348,0.462,1.17,0.557,0.528
CC(C)[C@H]1NC(=O)[C@@]23C(=O)N[C@@H](Cc4ccccc4)C2[C@H](C)[C@@]2(C)O[C@H]2C3/C=C/C/C=C\CNC(=O)[C@H](Cc2ccccc2)NC1=O (stereo not given in full),1.53,-0.155 (inactive),-0.228 (inactive),0.246 (inactive),2.68,0.317 (inactive),-0.052,0.877,1.08,0.0354,0.205,-0.38,-0.481,0.0723 (inactive),1.37,1.08,0.512,1.44,0.336,1.12
CC(=O)NCCCC[C@@H]1NC(=O)[C@H]2C[C@@H](C(=O)NCCCCCNC(=O)CS)[C@@H](c3cccc(OCCO)c3)N2C1=O,0.896,0.778 (inactive),0.0625 (inactive),0.0709 (inactive),3.18,-0.418 (inactive),-0.184,0.52,0.059,-0.104,1.52,-0.136,0.441,-0.293 (inactive),0.349,0.552,0.39,0.397,0.607,0.469
CCOC(=O)C[C@H]1[C@H](OC(=O)c2ccc(-c3ccccc3)cc2)[C@@H](NC(=O)CC(C)C)c2cc(OCCCO)ccc2N1C(=O)c1ccccc1,0.468,0.72 (inactive),1.4 (inactive),1.38 (inactive),1.49,-0.513 (inactive),-0.107,0.49,0.952,0.048,0.166,0.148,-0.0525,-0.493 (inactive),0.418,-0.106,-0.101,0.648,0.455,0.214
CCOC(=O)C[C@H]1[C@H](OC(=O)c2cc3ccccc3oc2=O)[C@@H](NC(=O)c2ccc3ccccc3c2)c2cc(OCCCO)ccc2N1C(=O)Cc1ccc(OC)cc1,0.631,0.173 (inactive),0.106 (inactive),-1.33 (inactive),2.48,-0.436 (inactive),-0.0359,0.405,0.872,0.0009,0.571,-0.0385,-0.0886,-0.239 (inactive),0.576,0.162,0.34,1.18,0.427,0.237
[N-]=[N+]=Nc1ccccc1C[C@]1(C(=O)O)N=C(c2ccc(OCCCO)cc2)O[C@H]1c1ccccc1N=[N+]=[N-],1.43,-0.228 (inactive),-0.896 (inactive),-1.17 (inactive),3.05,0.814 (inactive),0.376,-0.359,0.942,0.0729,0.944,1.06,1.12,-1.55 (inactive),0.445,1.06,0.342,0.546,-0.0824,0.884
C=C(C(=O)CC[C@@H](OC(=O)c1ccccc1-c1ccccc1C(=O)O)c1ccccc1OCCO)C(C)C,1.55,-1.28 (inactive),-0.832 (inactive),-1.88 (inactive),1.14,0.293 (inactive),-0.0617,1.36,1.05,-0.112,1.07,-0.232,-0.463,1.58 (inactive),1.53,0.645,0.354,1.38,0.73,1.26
